Our source for the Percent Effect values is ChEMBL document CHEMBL3988442, “University of Dundee, Small-Polar-MMV Screening Library” (2021).

“And” between values parts separate entries of the source, which are not always exact repeats. Equal entries are not always repeated. For some of these results: Results with a measured potency or affinity are listed apart.

Holding throughout (set-up): scale not given: direction of the effect not stated beside the values
Assay [1] has as its target Protein translocase subunit SecA (Escherichia coli (strain K12)) (UniProt P10408). The assay is described as follows: Assay to Identify E. coli SecA ATPase Inhibitors. In kind it is functional. As to conditions: 30 µM.
For assay [2], the target named is T1, Ubiquitin-activating enzyme e1, putative (Leishmania donovani (strain BPK282A1)) (UniProt E9BSI1).
T1 sequence (whole entry): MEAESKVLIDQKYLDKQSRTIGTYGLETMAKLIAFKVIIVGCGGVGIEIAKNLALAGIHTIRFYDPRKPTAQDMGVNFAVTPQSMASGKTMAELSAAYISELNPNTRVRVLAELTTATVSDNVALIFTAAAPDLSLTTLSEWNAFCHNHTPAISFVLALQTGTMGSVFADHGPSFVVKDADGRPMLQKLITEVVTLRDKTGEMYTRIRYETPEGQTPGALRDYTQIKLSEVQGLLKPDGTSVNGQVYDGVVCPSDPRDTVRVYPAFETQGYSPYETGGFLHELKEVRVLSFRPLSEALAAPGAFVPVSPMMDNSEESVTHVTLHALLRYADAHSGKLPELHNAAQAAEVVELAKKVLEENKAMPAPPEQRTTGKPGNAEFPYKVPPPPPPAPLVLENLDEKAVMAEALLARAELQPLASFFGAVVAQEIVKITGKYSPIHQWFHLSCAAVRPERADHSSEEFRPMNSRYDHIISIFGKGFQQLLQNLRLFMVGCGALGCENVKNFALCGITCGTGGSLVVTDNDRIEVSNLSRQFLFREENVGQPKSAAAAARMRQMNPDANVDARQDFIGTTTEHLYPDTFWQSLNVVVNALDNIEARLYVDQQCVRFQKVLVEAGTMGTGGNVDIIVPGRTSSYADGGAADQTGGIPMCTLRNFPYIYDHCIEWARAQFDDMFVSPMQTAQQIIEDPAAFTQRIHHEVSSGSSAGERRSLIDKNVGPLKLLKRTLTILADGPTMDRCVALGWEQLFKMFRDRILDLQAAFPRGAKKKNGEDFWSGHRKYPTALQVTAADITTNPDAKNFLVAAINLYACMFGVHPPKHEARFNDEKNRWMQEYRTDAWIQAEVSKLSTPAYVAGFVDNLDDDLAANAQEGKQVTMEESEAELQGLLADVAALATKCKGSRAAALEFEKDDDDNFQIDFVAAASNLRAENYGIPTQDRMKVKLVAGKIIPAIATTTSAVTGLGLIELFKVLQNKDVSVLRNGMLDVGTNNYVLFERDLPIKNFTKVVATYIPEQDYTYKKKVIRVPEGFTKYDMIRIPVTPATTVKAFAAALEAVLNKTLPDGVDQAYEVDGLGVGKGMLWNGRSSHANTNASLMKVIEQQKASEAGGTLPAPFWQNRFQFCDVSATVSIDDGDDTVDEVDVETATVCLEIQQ
The assay is described as follows: Leishmania donovani Ubiquitin Activating Enzyme (LdE1). It counts as functional. As to conditions: 30 µM.

In assay [3] the target is AMP-activated protein kinase, AMPK (Homo sapiens) (UniProt P54646+O43741+P54619+Q9UGJ0+Q9Y478+Q13131+Q9UGI9). Briefly: AMP-dependent Kinase enzyme assay. An in vitro enzyme assay that detects ADP turnover that is directly proportional to AMPK activity. This uses naive AMPK that is activated during the assay with MK-8722. It counts as functional. The settings on record: 30 µM.

Assay [4] concerns the target Sialic acid-binding Ig-like lectin 9 (Homo sapiens) (UniProt Q9Y336). Briefly: Hs-Siglec9 ALPHAscreen SOP 20170721. As to conditions: 10 µM. (In general: In Alpha technology, singlet oxygen from a donor bead excites a nearby acceptor bead.)
The subject of a further assay is Trypanosoma cruzi. Briefly: Trypanosoma cruzi phosphomannomutase and mannose-1-phosphate guanylyltransferase assay. In kind it is functional. The settings on record: 10 µM.
The target in assay [5] is T2, Arginase-2, mitochondrial (Homo sapiens) (UniProt P78540).
T2 sequence (whole entry): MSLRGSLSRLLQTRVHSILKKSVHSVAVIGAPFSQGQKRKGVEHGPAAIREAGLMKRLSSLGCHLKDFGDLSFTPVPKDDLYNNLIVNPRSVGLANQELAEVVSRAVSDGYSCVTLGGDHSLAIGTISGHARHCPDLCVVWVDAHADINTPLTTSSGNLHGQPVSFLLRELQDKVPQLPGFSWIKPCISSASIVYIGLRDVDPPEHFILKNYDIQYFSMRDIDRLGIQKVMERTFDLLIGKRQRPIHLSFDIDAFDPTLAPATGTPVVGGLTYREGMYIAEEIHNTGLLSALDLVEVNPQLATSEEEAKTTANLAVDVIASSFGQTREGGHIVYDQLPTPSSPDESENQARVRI
Briefly: in vitro enzyme assay to detect the production of urea directly proportional to the activity of Arginase II. Also: in the data most compounds retested in dose-response had high values. In kind it is functional. The settings on record: 33.3 µM.

For assay [6], the target named is T3, Proteasome subunit beta (Trypanosoma cruzi) (UniProt O96673).
T3 sequence (whole entry): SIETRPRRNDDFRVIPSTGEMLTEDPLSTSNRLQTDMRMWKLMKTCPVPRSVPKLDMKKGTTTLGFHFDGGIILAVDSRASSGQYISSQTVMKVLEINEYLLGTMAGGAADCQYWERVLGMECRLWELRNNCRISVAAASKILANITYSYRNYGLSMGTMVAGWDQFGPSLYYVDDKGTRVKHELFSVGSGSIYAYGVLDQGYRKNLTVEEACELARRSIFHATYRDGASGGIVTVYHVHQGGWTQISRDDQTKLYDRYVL
The assay is described as follows: Trypanosoma cruzi proteasome chymotrypsin-like activity (TcProtChymo) assay. Also: in the data most compounds retested in dose-response had high values. In kind it is functional. The settings on record: 9.37 µM.

For another assay, the species on record is Homo sapiens. Briefly: To identify inhibition of the IFN signalling (Jak-Stat) pathway via expression of an eGFP reporter gene under the control of an IFN-stimulated response element (ISRE) containing MxA promoter. In kind it is functional. The settings on record: 30 µM.
The target in assay [7] is T4, Tyrosyl-tRNA synthetase, putative (Trypanosoma cruzi (strain CL Brener)) (UniProt Q4DSP6).
T4 sequence (whole entry): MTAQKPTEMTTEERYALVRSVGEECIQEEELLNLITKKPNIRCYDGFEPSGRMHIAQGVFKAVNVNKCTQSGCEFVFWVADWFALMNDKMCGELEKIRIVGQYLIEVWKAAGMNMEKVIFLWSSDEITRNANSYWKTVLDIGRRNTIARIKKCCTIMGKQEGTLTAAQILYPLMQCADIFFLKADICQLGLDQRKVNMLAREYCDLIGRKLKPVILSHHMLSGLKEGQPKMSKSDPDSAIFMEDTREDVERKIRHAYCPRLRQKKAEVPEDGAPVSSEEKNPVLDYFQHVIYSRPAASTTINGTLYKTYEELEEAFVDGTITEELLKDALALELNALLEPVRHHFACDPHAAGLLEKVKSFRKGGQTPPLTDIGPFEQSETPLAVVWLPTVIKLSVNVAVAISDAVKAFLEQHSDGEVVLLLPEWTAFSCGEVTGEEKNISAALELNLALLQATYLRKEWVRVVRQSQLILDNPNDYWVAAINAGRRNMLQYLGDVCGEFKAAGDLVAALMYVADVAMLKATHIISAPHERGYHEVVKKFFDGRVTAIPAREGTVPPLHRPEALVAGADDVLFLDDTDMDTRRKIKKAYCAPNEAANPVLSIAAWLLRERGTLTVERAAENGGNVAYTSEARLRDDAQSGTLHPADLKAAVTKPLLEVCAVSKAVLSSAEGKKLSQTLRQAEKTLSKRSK
Briefly: Trypanosoma cruzi tyrosyl tRNA synthetase (TcYRS) _High Tyrosine SOP. Also: in the data most compounds retested in dose-response had high values. It counts as functional. The settings on record: 30 µM.

For assay [8], the target named is T4, Tyrosyl-tRNA synthetase, putative (Trypanosoma cruzi (strain CL Brener)). Briefly: Trypanosoma cruzi tyrosyl tRNA synthetase (TcYRS) SOP. In kind it is functional. The settings on record: 30 µM.
Assay [9] concerns the target Chromo domain-containing protein 1 (Saccharomyces cerevisiae (strain ATCC 204508 / S288c) (Baker's yeast)) (UniProt P32657). The assay is described as follows: ScCHD-1 Enzyme Inhibition Assay. Also: in the data most compounds retested in dose-response had high values. It counts as functional. The settings on record: 30 µM.
Another assay has as its system N/A. The assay is described as follows: Trypanosoma cruzi proteasome luciferase counter-screen. In kind it is functional. As to conditions: 9.37 µM. Background: A counterscreen serves to expose hits that act by an unwanted route or on another target.

Sequence of Chromo domain-containing protein 1 (Saccharomyces cerevisiae (strain ATCC 204508 / S288c) (Baker's yeast)) (P32657 whole entry, the tested form may be a part): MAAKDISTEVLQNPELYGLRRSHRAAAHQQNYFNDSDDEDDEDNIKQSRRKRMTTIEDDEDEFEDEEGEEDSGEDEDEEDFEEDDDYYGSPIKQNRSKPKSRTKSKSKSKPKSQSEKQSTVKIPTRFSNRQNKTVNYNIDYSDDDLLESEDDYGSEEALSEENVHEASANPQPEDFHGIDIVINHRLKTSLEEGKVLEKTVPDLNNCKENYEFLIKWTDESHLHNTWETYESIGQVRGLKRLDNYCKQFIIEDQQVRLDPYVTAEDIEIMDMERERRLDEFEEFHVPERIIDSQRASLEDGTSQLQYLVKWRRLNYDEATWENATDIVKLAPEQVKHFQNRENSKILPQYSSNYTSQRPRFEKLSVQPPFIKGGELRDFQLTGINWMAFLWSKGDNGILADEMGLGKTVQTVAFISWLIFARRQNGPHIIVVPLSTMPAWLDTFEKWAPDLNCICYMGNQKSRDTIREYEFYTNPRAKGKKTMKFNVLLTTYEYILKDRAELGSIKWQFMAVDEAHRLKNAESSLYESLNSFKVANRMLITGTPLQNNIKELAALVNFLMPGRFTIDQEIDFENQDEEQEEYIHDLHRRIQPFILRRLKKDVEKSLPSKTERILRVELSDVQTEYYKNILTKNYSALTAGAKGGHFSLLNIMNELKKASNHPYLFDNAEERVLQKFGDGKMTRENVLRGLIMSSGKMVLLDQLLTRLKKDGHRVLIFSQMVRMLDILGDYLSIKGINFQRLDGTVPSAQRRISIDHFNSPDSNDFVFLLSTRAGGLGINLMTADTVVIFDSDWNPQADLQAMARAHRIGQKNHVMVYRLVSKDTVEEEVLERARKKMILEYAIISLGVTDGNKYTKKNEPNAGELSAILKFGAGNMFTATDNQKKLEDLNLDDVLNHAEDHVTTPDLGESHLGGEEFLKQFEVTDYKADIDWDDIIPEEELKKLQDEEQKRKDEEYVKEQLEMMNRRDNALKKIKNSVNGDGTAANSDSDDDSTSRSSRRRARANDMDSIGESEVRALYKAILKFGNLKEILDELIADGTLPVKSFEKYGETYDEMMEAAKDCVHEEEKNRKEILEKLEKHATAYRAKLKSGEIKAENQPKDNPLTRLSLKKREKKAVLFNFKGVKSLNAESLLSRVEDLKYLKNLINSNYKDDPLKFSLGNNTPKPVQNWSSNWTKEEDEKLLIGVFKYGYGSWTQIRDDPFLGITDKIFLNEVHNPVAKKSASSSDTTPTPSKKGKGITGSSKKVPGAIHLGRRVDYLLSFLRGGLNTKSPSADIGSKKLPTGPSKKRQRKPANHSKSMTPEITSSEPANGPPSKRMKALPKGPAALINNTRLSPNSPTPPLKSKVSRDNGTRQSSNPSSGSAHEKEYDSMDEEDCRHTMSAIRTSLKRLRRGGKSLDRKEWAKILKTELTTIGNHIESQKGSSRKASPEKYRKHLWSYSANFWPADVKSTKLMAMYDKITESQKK
Sequence of Sialic acid-binding Ig-like lectin 9 (Homo sapiens) (Q9Y336 whole entry): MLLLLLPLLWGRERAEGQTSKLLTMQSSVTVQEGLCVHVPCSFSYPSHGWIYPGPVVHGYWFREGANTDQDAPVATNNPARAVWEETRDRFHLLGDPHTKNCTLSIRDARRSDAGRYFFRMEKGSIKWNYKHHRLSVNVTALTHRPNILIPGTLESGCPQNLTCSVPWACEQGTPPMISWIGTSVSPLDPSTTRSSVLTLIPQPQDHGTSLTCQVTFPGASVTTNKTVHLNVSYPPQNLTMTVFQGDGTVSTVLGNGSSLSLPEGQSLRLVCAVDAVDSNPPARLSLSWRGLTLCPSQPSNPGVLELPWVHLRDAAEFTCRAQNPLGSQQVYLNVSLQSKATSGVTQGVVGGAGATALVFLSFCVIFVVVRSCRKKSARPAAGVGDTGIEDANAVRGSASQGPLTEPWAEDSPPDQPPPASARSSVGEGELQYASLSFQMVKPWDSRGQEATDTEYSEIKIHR
Sequence of Protein translocase subunit SecA (Escherichia coli (strain K12)) (P10408 whole entry): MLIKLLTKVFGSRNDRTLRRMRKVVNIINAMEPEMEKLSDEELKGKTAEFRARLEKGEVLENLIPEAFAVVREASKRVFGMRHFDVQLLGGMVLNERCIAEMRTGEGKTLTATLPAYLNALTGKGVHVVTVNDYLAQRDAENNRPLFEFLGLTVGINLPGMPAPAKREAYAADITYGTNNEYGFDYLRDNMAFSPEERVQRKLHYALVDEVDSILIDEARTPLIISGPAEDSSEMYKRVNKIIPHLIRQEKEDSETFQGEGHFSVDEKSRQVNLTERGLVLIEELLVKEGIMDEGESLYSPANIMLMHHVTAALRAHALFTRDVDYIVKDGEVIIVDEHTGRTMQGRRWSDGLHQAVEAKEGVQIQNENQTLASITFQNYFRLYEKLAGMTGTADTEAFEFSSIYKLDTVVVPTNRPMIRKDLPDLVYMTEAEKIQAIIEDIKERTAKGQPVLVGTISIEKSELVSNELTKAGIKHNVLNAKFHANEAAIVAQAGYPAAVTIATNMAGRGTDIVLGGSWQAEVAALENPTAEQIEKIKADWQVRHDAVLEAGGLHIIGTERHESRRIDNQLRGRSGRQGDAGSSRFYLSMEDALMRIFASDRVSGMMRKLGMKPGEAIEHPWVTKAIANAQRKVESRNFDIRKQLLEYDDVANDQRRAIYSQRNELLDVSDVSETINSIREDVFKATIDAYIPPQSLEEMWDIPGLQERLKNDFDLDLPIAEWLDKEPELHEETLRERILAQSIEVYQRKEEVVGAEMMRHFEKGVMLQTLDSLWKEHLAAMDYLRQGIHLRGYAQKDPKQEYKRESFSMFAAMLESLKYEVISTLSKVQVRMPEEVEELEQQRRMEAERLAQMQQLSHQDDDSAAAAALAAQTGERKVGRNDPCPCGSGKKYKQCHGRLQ

For `Cn1ccnc1-c1ccccc1C(=O)N1CCc2c(nc(N)[nH]c2=O)C1`, the Percent Effect in [1] is -3.72%; in assay [2], 7.79%; in assay [3], 3.19%; in assay [4], 4.47%; in the assay on Trypanosoma cruzi it was -2.06%; in [5], -6.9%. Further, the Percent Effect came out at 16.8% in assay [6]; 5.31% in the assay filed under Homo sapiens; 4.3% in assay [7]; 11.1% in [8]; 3.09% in assay [9].

For `COc1cccc(S(=O)(=O)NC(=O)COc2c(C)cccc2C)c1`, the Percent Effect in assay [1] was -5.17%; in [2], 7.79%; in assay [3] it was -10.1%; in assay [4] it was -4.14%; in the assay with Trypanosoma cruzi, -2.81%; in [5], 2.13%. In addition, the Percent Effect in assay [6] was 6.08%; in the assay filed under Homo sapiens, 10.3%; in assay [7], 0%; in [8], 12.2%; in assay [9], -4.1%.

For the molecule `COc1c(C)cnc(CSc2nnc(C)s2)c1C`, the Percent Effect in [1] is -4.15%; in assay [2], 5.33%; in assay [3], -1.7%; in assay [4], 12.8%; in the assay on Trypanosoma cruzi it was 6.33%; in [5], 8.33%. In addition, the Percent Effect in [6] is 4.53%; in the assay listed under Homo sapiens, 6.59%; in [7] it was 1.64%; in assay [8], 6.17%; in [9] it was -14.7%.

As to `Cc1csc(CNC(=O)NC2CCN(c3ncccn3)CC2)n1`, the Percent Effect in assay [1] was -4.13%; in assay [2], 11%; in assay [3], -4.87%; in assay [4], 16.2%; with Trypanosoma cruzi it was 4.37%; in assay [5], -3.19%. In addition, the Percent Effect in assay [6] was 12.6%; in the assay filed under Homo sapiens it was 5.21%; in assay [7], 10.4%; in [8], 25.9%; in [9] it was -3.12%.

With `Cc1cccc(-c2ccc(C(=O)NCC(C)(C)C(N)=O)c(=O)[nH]2)c1`, the Percent Effect in assay [1] is -5.4%; in assay [2], 2.7%; in [3], -7.65%; in assay [4], 17.1%; with Trypanosoma cruzi, 2.92%; in [5] it was -2.81%. Besides, the Percent Effect in [6] is 5.41%; in the assay filed under Homo sapiens, 0.882%; in assay [7], -0.493%; in assay [8], 11.1%; in assay [9], -14.8%.

On to `CC(C)S(=O)(=O)N1CCC(c2cc3n(n2)[C@@H](C(F)(F)F)C[C@@H](C)N3)C1` (stereo partly specified), for which the Percent Effect in assay [1] was -0.301%; in assay [2] it was 5.33%; in [3], -46.3%; in assay [4], 0.653%; with Trypanosoma cruzi it was 4.13%; in assay [5], -1.63%. For the same molecule, the Percent Effect is 5.02% in assay [6]; 9.18% in the assay listed under Homo sapiens; 4.25% in assay [7]; 6.41% in assay [8]; -0.108% in assay [9].

Regarding `COc1ccccc1OCC(=O)NS(=O)(=O)c1cc(F)ccc1F`, the Percent Effect in assay [1] was -2.96%; in [2] it was -2.7%; in assay [3] it was 1.01%; in assay [4], 2.58%; in the assay on Trypanosoma cruzi, -5.99%; in assay [5], 0%. Further, the Percent Effect in [6] was 0.345%; in the assay filed under Homo sapiens, 0.0392%; in assay [7], 0.529%; in assay [8], 4.88%; in assay [9], -1.41%.

Take `O=C(Cc1csc(-c2ccco2)n1)N1CCN(c2cnccn2)CC1`: the Percent Effect in [1] is -3.21%; in assay [2], 13.9%; in assay [3], -1.6%; in [4] it was 4.73%; in the assay with Trypanosoma cruzi it was 0.718%; in assay [5], -1.94%. In addition, the Percent Effect is 17.5% in assay [6]; 13.5% in the assay filed under Homo sapiens; 11.5% in [7]; 22.8% in assay [8]; -30.1% in [9].

For the molecule `O=C(CCC1CCCO1)NS(=O)(=O)c1ccc(Cl)cc1` (stereo unspecified), the Percent Effect in [1] was -3.22%; in assay [2], 18.9%; in [3], -10.2%; in assay [4], 0.394%; in the assay on Trypanosoma cruzi it was -4.81%; in [5], -2%. Further, the Percent Effect in assay [6] was 17.5%; in the assay filed under Homo sapiens, 16.7%; in assay [7] it was 8.37%; in assay [8], 18.5%; in assay [9] it was -1.63%.

Regarding `CN(Cc1cc[nH]n1)C(=O)c1cccc(CCC(C)(C)O)c1`, the Percent Effect was -4.29% in assay [1]; -2.67% in assay [2]; 0.5% in assay [3]; 1.39% in [4]; -5.16% in the assay on Trypanosoma cruzi; -0.521% in assay [5]. Besides, the Percent Effect is 6.9% and 8.45% in the assay with N/A; -13.1% in the assay listed under Homo sapiens; 0.546% in [7]; 3.7% in [8]; -5.03% in [9].

With `O=C(c1cnc(-c2cccs2)s1)N1CCCC(n2cccn2)C1` (stereo unspecified), the Percent Effect in assay [1] is -4.52%; in [2], 13.5%; in assay [3], 1.78%; in [4], 1.67%; in the assay on Trypanosoma cruzi, -1.6%; in [5] it was -2%. The Percent Effect in assay [6] was 3.24%; in the assay listed under Homo sapiens it was 13.5%; in assay [7], 5.42%; in [8] it was 11.1%; in [9], -8.6%.
